Compounds with a hit are over-represented: about 9% of the library has one in this group of screens.
IMPase inh: qHTS Assay for Identifying the Cell-Membrane Permeable IMPase Inhibitors; 120,000 tested, under 10 active; CHO-M1 cells, IP1 accumulation, HTRF TR-FRET ratio; inhibition (IP1 accumulation), % at 46.1 µM; active = well fitted curve in the direction sought with a large enough effect in the signal ratio, not every such curve was filed as active; inconclusive = small, poorly fitted or top-dose-only effect, or a change in a side signal; inactive = no such curve, though single readings can be large or run the other way; the % refers to the signal ratio;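 also: cells stimulated with carbachol in lithium chloride buffer; plate controls were DMSO basal wells for no effect and reference inhibitor wells for full effect; higher means more IMPase inhibition seen as more IP1 and lower FRET ratio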
Target sequence (P97697 whole entry, looked up): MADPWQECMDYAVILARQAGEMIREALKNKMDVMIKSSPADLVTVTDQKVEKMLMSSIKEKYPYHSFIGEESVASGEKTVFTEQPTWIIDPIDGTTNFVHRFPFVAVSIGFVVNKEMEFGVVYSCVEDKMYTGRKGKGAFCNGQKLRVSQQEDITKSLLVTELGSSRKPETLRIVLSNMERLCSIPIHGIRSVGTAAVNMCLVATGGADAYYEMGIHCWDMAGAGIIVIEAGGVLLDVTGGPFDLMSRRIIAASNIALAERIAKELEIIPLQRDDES
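The IP-One HTRF competitive assay in carbachol-stimulated CHO-M1 cells quantifies cellular IP1. Compounds spanned up to 46 uM final, and activity is expressed as AC50 from concentration-response fits of the ratio and donor data.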
ALDH1A1 inh: qHTS Assay for Inhibitors of Aldehyde Dehydrogenase 1 (ALDH1A1); Aldehyde dehydrogenase 1A1 (Homo sapiens), P00352; Purified ALDH1A1, NADH fluorescence, propionaldehyde substrate; Potency, µM (series often up to 75.3 µM), for inactives: at the top dose activity, negative = inhibition, actives largely listed as inhibitors; 220,000 tested, 7.3% active; AID 1030, 2008;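 also: potency is read from the fitted curve at half-maximal effect; plate controls were no enzyme wells and a reference inhibitor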
HPGD inh: qHTS Assay for Inhibitors of HPGD (15-Hydroxyprostaglandin Dehydrogenase) | AID 894, 2007 | purified HPGD, NADH fluorescence kinetic, PGE2 substrate | 150,000 tested, 4.3% active | Potency, µM, without a hit: at the highest dose activity change, negative = inhibition, usual class: inhibitors; also: potency is read from the fitted curve at half-maximal effect
Target sequence (P15428 whole entry, looked up): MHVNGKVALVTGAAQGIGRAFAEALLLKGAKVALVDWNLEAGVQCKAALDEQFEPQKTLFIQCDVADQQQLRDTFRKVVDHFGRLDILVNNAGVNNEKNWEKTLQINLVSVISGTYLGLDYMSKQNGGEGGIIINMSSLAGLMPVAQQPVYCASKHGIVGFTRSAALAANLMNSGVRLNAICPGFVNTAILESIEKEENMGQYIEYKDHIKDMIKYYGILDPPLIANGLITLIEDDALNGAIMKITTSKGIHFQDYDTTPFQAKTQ
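NADH formation kinetics: reaction with 30 uM PGE2 and 1 mM NAD+ (final), 20 nM enzyme, Tris-HCl pH 8 with Tween 20, after 15 min compound preincubation at room temperature. Fluorescence change, last versus first of five reads.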
* hit, by the source's call. Unless noted, calls follow the shape of the dose curve; as a rule, active = well fitted inhibition curve with a large enough effect (not every such curve was filed as active); inconclusive = small, poorly fitted or top-dose-only effect, or another doubt; inactive = no such curve, though single readings can be large or run the other way. Unless noted, % is scaled to controls: 0 for no effect and ±100 for the full control effect.

For CCc1ccc(/C=C2\Oc3cc(OC(=O)N4CCOCC4)ccc3C2=O)cc1 the results were ALDH1A1 inh -12% and HPGD inh -28%.
Screening O=S(=O)(NCC(c1ccco1)N1CCOCC1)c1ccc(Cl)cc1 (stereo not given) returned ALDH1A1 inh -2% and HPGD inh -12%.
Screening CC(C)c1ccc(NC(=S)Nc2ccc3[nH]c(=O)[nH]c3c2)cc1 returned ALDH1A1 inh 40µM*.
For Cc1ccc(NC(=O)C2C(c3ccccc3)C2(Cl)Cl)c(C)c1 (stereo not given) the results were IMPase inh 10, ALDH1A1 inh 5% and HPGD inh 28µM*.
Screening COc1ccc(S(=O)(=O)N(C)C)cc1NC(=O)CSc1nc(N)cc(N)n1 returned ALDH1A1 inh -10%.
`COC(=O)CC1c2ccccc2C=C(C2CC2)N1C(=O)OC` (stereo not given) gave ALDH1A1 inh 1% and HPGD inh -3%.
Cc1ccc(NC(=O)Cn2cccc2)cc1Cl was read as IMPase inh -2, ALDH1A1 inh 11µM* and HPGD inh 16µM*.
`CC(=O)c1sc(N/N=C\c2ccc(Br)cc2)nc1C` gave ALDH1A1 inh inconclusive and HPGD inh -5%.
For O=C(NC(=S)Nc1ccc(S(=O)(=O)Nc2nccs2)cc1)c1ccc(F)cc1 the results were ALDH1A1 inh 18µM* and HPGD inh -23%.
Screening C[N+]1(C)CCc2cc3c(cc2[C@@H]1[C@@H]1C(=O)Oc2c1ccc1c2OCO1)OCO3 returned IMPase inh 1, ALDH1A1 inh 7% and HPGD inh -4%.
`O=C(O)COc1ccc(Oc2ccccc2)cc1` gave IMPase inh 8, ALDH1A1 inh -4% and HPGD inh -14%.
COCCNC(=O)C(=O)NCCN1CCNCC1 was read as ALDH1A1 inh 7%.
Screening Cn1cccc1Cc1nnc(SCC(=O)Nc2ccccc2F)n1CCc1ccccc1 returned IMPase inh 2, ALDH1A1 inh 25µM* and HPGD inh -14%.
Screening Cc1ccc2occ(/C=N/NC(N)=S)c(=O)c2c1 returned IMPase inh 5, ALDH1A1 inh inconclusive and HPGD inh -21%.
For O=C1N/C(=C/c2ccc(Br)s2)C(=O)N1c1ccccc1 the results were ALDH1A1 inh -2%.
O[C@H](CN1CCN(c2cccc(Cl)c2)CC1)C(c1ccccc1)c1ccccc1 was read as IMPase inh 6, ALDH1A1 inh -10% and HPGD inh -9%.
Screening CCc1cc(C=NC2CCCCC2)c(O)s1 returned IMPase inh 1, ALDH1A1 inh inconclusive and HPGD inh 4.5µM*.
`COc1cc(C=O)ccc1OCCCOc1ccccc1[N+](=O)[O-]` gave ALDH1A1 inh -15% and HPGD inh 20µM*.
CN(C)C(=O)c1ccc(NC(=O)Cn2nc(-c3ccccc3)c3ccccc3c2=O)cc1 was read as IMPase inh 0.
For CC(=O)/C(=N\Nc1ccc(Cl)cc1)Sc1nnc(-c2ccccc2)n1-c1ccccc1 the results were IMPase inh -14, ALDH1A1 inh inconclusive and HPGD inh inconclusive.
`CSc1ccc(S(=O)(=O)NCc2ccccc2C)cc1` gave ALDH1A1 inh -10%.
`O=C(O)c1ccccc1C(=O)Nc1n[nH]c(=S)s1` gave IMPase inh -1, ALDH1A1 inh 6.3µM* and HPGD inh 8.9µM*.
For CCc1ccccc1NC(=O)CSc1nnc([C@@H](N)Cc2ccccc2)o1 the results were IMPase inh 11, ALDH1A1 inh inconclusive and HPGD inh -13%.
`NC(=S)N/N=C\c1ccc(-c2cccc(Cl)c2Cl)o1` gave IMPase inh -2, ALDH1A1 inh 32µM* and HPGD inh inconclusive.
`COc1ccccc1-n1c(N)cc(=O)nc1SCC(=O)Nc1cc(C)on1` gave ALDH1A1 inh 1%.
COc1ccc(/C(O)=C2\C(=O)C(=O)N(c3cc(C)on3)C2c2ccccc2OC)cc1 (stereo not given) was read as IMPase inh -29, ALDH1A1 inh 22µM* and HPGD inh -24%.
Screening CC(C)Oc1ccccc1C1CC(=O)Nc2cc3c(cc21)OCCO3 (stereo not given) returned IMPase inh 6, ALDH1A1 inh 2% and HPGD inh -11%.
For CC(NC(=O)c1nn(C)c(=O)c2ccccc12)c1ccc(F)cc1 (stereo not given) the results were IMPase inh 5, ALDH1A1 inh -1% and HPGD inh -7%.
For Nc1ccc(C23CC4CC(CC(O)(C4)C2)C3)cc1 the results were IMPase inh 0, ALDH1A1 inh inconclusive and HPGD inh 2%.
`O=C1C=C(NCCO)C(=O)c2cnccc21` gave ALDH1A1 inh 9% and HPGD inh -8%.
`O=C(CNC(c1ccccc1)c1ccccc1)Nc1ccccc1-c1ccccc1` gave IMPase inh -1, ALDH1A1 inh inconclusive and HPGD inh -19%.
O=C1NC(=O)c2cc(NC(=O)C3CCCO3)ccc21 (stereo not given) was read as IMPase inh 0, ALDH1A1 inh inconclusive and HPGD inh inconclusive.
For CN(C)Cc1ccccc1-c1nc(NCc2ccccc2)c2ccccc2n1 the results were ALDH1A1 inh -8% and HPGD inh -3%.
Screening Cc1c(N=Cc2ccc[nH]2)c(=O)n(-c2ccccc2)n1C returned IMPase inh 12, ALDH1A1 inh 13µM* and HPGD inh inconclusive.
For COC(=O)c1ccc(C2c3c(oc4ccccc4c3=O)C(=O)N2CCCN2CCOCC2)cc1 (stereo not given) the results were IMPase inh 7, ALDH1A1 inh inconclusive and HPGD inh -12%.
`Cc1cccc2sc(NC(=O)[C@@H]3CCCN3C(=O)c3cccs3)nc12` gave IMPase inh -9 and ALDH1A1 inh -4%.
`CCOC(N)=O` gave ALDH1A1 inh -8% and HPGD inh -4%.
For CC1C/C(=N\NC(=S)NCc2ccccc2)CC(C)(C)C1 (stereo not given) the results were IMPase inh 5, ALDH1A1 inh 25µM* and HPGD inh -15%.
For CCOC(=O)c1c(C)c(C(=O)NCc2ccc3c(c2)OCO3)c(C)n1CC the results were ALDH1A1 inh inconclusive and HPGD inh -16%.
For Cc1nnc(N2C(=O)c3oc4ccccc4c(=O)c3C2c2ccc(C(C)(C)C)cc2)s1 (stereo not given) the results were IMPase inh -1.
For Cc1ccccc1Nc1nc(N)nc(CN2CCN(C(=O)c3ccccc3)CC2)n1 the results were ALDH1A1 inh -9%.
For CCOCCCNC(=O)c1ccccc1SC the results were IMPase inh 21, ALDH1A1 inh 8% and HPGD inh -14%.
For COCCn1c(SCC(=O)c2ccc3c(c2)OCCO3)nnc1C(C)C the results were IMPase inh 3, ALDH1A1 inh 10µM* and HPGD inh -9%.
For O=C(NNc1nc2ccccc2nc1C(F)(F)F)c1ccccc1 the results were IMPase inh 2, ALDH1A1 inh inconclusive and HPGD inh -8%.
`CCCS(=O)(=O)N1CCN(Cc2ccccc2[N+](=O)[O-])CC1` gave ALDH1A1 inh 8.9µM*.
`O=C(Nc1ccc2ccccc2c1)c1cn(-c2ccccc2)nc1-c1cccs1` gave IMPase inh 5, ALDH1A1 inh inconclusive and HPGD inh inconclusive.
`C/C(=C\C(=O)c1ccc(Br)cc1)NCc1ccc(C)cc1` gave IMPase inh 9, ALDH1A1 inh inconclusive and HPGD inh -11%.
`c1ccc2c(Cn3nnc4ccccc43)cccc2c1` gave IMPase inh 25, ALDH1A1 inh inconclusive and HPGD inh 28µM*.
`CN(C)N=Nc1nc2c(c(=O)n(C)c(=O)n2C)n1CC1CO1` (stereo not given) gave ALDH1A1 inh -6%.
Screening CCOC(=O)c1ccc(NC(=S)N2CCSC2c2ccc(Br)cc2)cc1 (stereo not given) returned ALDH1A1 inh -22% and HPGD inh -15%.

From PubChem BioAssay
